Measured values taken from PubChem BioAssay (NCI).
This is part of a sample that, as a whole, favours compounds with a hit. Of some 83,000 tested, about 20% had one in any assay.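 Negative percent growth values reflect cell death: -40 means 40% of the cells present at the start died, and -100 means all died.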 Values without a mark were called inactive. The source made the active and inactive calls. Rule for the calls: active = growth percent below 10; inactive = the rest.

Experiments:
Test in all cases: NCI-60 one-dose screen, 48 h (100 = growth as untreated, 0 = no growth, -100 = all killed)
Conditions in all cases: 10 µM unless noted
NCI-H23 lung = test system: NCI-H23 lung
NCI-H226 lung = test system: NCI-H226 lung
NCI-H322M lung = test system: NCI-H322M lung
HOP-62 NSCLC = test system: HOP-62 NSCLC
NCI-H460 lung = test system: NCI-H460 lung
HOP-92 NSCLC = test system: HOP-92 NSCLC
NCI-H522 lung = test system: NCI-H522 lung
A549/ATCC NSCLC = test system: A549/ATCC NSCLC
786-0 renal = test system: 786-0 renal
COLO 205 colon = test system: COLO 205 colon
DU-145 prostate = test system: DU-145 prostate
K-562 leukemia = test system: K-562 leukemia
MALME-3M melanoma = test system: MALME-3M melanoma
MDA-MB-231 breast = test system: MDA-MB-231 breast
RXF 393 renal = test system: RXF 393 renal
SF-268 CNS = test system: SF-268 CNS
SF-295 CNS = test system: SF-295 CNS
SF-539 CNS = test system: SF-539 CNS
UACC-257 melanoma = test system: UACC-257 melanoma
M14 melanoma = test system: M14 melanoma

Row | Structure (SMILES) | growth (NCI-H23 lung) | growth (NCI-H226 lung) | growth (NCI-H322M lung) | growth (HOP-62 NSCLC) | growth (NCI-H460 lung) | growth (HOP-92 NSCLC) | growth (NCI-H522 lung) | growth (A549/ATCC NSCLC) | growth (786-0 renal) | growth (COLO 205 colon) | growth (DU-145 prostate) | growth (K-562 leukemia) | growth (MALME-3M melanoma) | growth (MDA-MB-231 breast) | growth (RXF 393 renal) | growth (SF-268 CNS) | growth (SF-295 CNS) | growth (SF-539 CNS) | growth (UACC-257 melanoma) | growth (M14 melanoma)
1 | CC(C)NCCCCCNc1cc(O)cc2cccnc12 | 45.7% | 92.1% | 56.9% | 71.5% | 105% | -8.76% (active) | 86.5% | 123% | 70.1% | -36.3% (active) | 93.2% | 67.6% | 23.8% | 26.6% | 74.7% | 89.2% | 77.4% | 71.5% | 111% | 88.2%
2 | NC(=O)Nc1ccc2ncnc(Nc3cccc(O)c3)c2c1 | 100% | 102% | 83.5% | 92.8% | 108% | 78% | 102% | 93.5% | 92.6% | 94.7% | 90.4% | 103% | 121% | 104% | 111% | 85.4% | 98.1% | 109% | 99.8% | 102%
3 | COc1ccc(NC(=O)/C=C/c2ccc(Cl)c(Cl)c2)cn1 | 84.7% | 68.3% | 91.6% | 90.1% | 99% | 87.1% | 79.9% | 79.1% | 85.6% | 101% | 96.7% | 58% | 92% | 95% | 89.4% | 95.7% | 84.5% | 98.2% | 79.9% | 95.9%
4 | Nc1nc2c(c3ncccc13)C(c1ccccc1)Cc1ncccc1-2 (stereo not given) | 83.3% | 88.4% | 102% | 72.1% | 92% | 96.1% | 42.9% | 72.3% | 104% | 87.8% | 103% | 27.1% | 76.1% | 65.9% | 99.3% | 86.4% | 67.4% | 78.1% | 93.1% | 44.8%
5 | O=C(Nc1ccc2[nH]c3ccccc3c2c1)c1ccccc1Cl | 67.7% | 81.1% | 56.4% | 45.1% | 22.5% | 76.1% | 15.7% | 40.5% | 62.1% | 14% | 75% | 10% (active) | 35.3% | 40.3% | 26.5% | 63% | 10.7% | 51.7% | 83.1% | 26.2%
6 | CC1(C)CC[C@]2(C(=O)N3CCNCC3)CC[C@]3(C)C(=CC[C@@H]4[C@@]5(C)CCC(=O)C(C)(C)[C@@H]5CC[C@]43C)[C@@H]2C1 | 103% | 99.4% | 108% | 97.3% | 109% | 109% | 94.5% | 102% | 102% | 105% | 109% | 109% | 112% | 112% | 115% | 100% | 99.5% | 101% | 106% | 109%
7 | COc1c(-c2cc(-c3ccc(C)o3)[nH]c(=O)n2)c(O)cc2occc12 | 68.8% | 67.3% | 90.7% | 52.1% | 44.4% | 67.3% | 36.1% | 47.1% | 93.9% | 104% | 78.2% | 16.8% | 69.2% | 70.8% | 56.3% | 69.8% | 77.6% | 69.9% | 78.7% | 44.7%
8 | CCCc1n(Cc2ccc3ccccc3n2)cc[n+]1Cc1ccc2ccccc2c1 | -11.6% (active) | 12.3% | 25.7% | 8.38% (active) | 7.73% (active) | -18.6% (active) | -0.784% (active) | 39.1% | 34.7% | -50% (active) | 28.6% | 5.05% (active) | -27.3% (active) | -5.49% (active) | 3.02% (active) | 17% | 4.45% (active) | 12.7% | -9.42% (active) | 3.06% (active)
9 | CCN(CC)C(Cl)=Nc1ccc(Cl)cc1 | 104% | 96.2% | 103% | 99.8% | 106% | 108% | 91.1% | 97.3% | 99.8% | 103% | 119% | 121% | 116% | 102% | 107% | 106% | 97.1% | 106% | 98.8% | 107%
10 | Cc1ccc(NC(=O)c2[nH]c(SCCN(C)C)nc2-c2ccc(F)cc2)cc1Nc1ccc2ncn(C)c(=O)c2c1 | 42.1% | 63.9% | 67% | 58.5% | 56.3% | 38.7% | 69.5% | 40.3% | 72.8% | 14.5% | 80.1% | 40.2% | -12.8% (active) | 40.6% | 71.5% | 71.1% | 82.9% | 65% | 22% | 2.94% (active)
11 | COc1ccc(-c2nc(-c3ccccc3OCc3ccccc3OC)nc(C)c2C(C)=O)cc1 | 74.8% | 81.5% | 94.7% | 91.5% | 80.6% | 71.2% | 78.3% | 79.7% | 91.3% | 86.7% | 92.8% | 81.6% | 92.5% | 64.3% | 92.6% | 94.7% | 91.8% | 101% | 96% | 84.2%
12 | O=c1[nH]c2cc(Cl)c(Cl)cc2o1 | 108% | 90.5% | 109% | 96.8% | 109% | 101% | 103% | 114% | 97.1% | 123% | 113% | 102% | 117% | 100% | 135% | 103% | 55.9% | 105% | 114% | 105%
13 | Nc1nonc1-c1nc2ccccc2n1Cc1ccc(F)cc1 | 70.6% | 69.3% | 69.8% | 56.7% | 49.3% | 65% | 4.81% (active) | 39.1% | 76.4% | 42.8% | 80.7% | 10.6% | 46.2% | 60% | 37.8% | 66.3% | 68.5% | 49.9% | 75.4% | 28.2%
14 | COc1cc2nccc(Oc3ccc(NC(=O)C4(C(=O)Nc5ccc(F)cc5)CC4)cc3)c2cc1OC(=O)c1ccc(N)cc1 | 37.8% | 55.7% | 43% | 11.7% | 24.7% | -13.3% (active) | 21.4% | 33.6% | -17.4% (active) | -36.5% (active) | 45.3% | -20.9% (active) | 26% | -1.25% (active) | -10.4% (active) | 29.4% | -74.6% (active) | -1.2% (active) | 33.5% | 10.8%
15 | F | 41.1% [6.87 mM] | 90.6% [6.87 mM] | 46.4% [6.87 mM] | 10.7% [6.87 mM] | 45.1% [6.87 mM] | -5.03% [6.87 mM] (active) | 56.8% [6.87 mM] | 18% [6.87 mM] | -1.01% [6.87 mM] (active) | 40.3% [6.87 mM] | 49.5% [6.87 mM] | 60.9% [6.87 mM] | -28.9% [6.87 mM] (active) | 5.12% [6.87 mM] (active) | 23.9% [6.87 mM] | 40.9% [6.87 mM] | 2.46% [6.87 mM] (active) | -13% [6.87 mM] (active) | 0.483% [6.87 mM] (active) | -23.4% [6.87 mM] (active)
